In PubChem BioAssay (NCATS):
Inconclusive results are not listed. Active and inactive are the calls of the source. Unless noted, the call rests on the fitted dose curve; in most records, active means well fitted curve in the direction sought with a large enough effect; inconclusive means small, poorly fitted or top-dose-only effect, or another doubt; inactive means no such curve, though single readings can be large; an effect the other way counts as inactive or inconclusive.

Experiments:
[1] = Cell Viability - BJ (AID 421; calls by dose curve;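 further: potency means the concentration at half of the fitted maximal effect; cells exposed to compound for 40 hours at 37 °C before readout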); settings: BJ fibroblast viability, qHTS
Procedure, shortened: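 Normal human BJ foreskin fibroblasts, 1500/well in complete medium, treated 40 hr at 37 °C. Cellular ATP by CellTiter-Glo luminescence; normalized to DMSO and 100 uM tamoxifen, AC50 from Hill fit.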

[2] = Cell Viability - Jurkat (AID 426;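 active means dose-dependent loss of cell ATP signal giving a full or clear fitted curve, ranked by lower potency value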; further: potency means the concentration at half of the fitted maximal effect); settings: qHTS
Procedure, shortened: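 Jurkat (clone E6-1, human T-cell leukemia) cells, 5000/well in complete medium, were exposed to compound for 40 hr at 37 °C. Viability was read as intracellular ATP by CellTiter-Glo luminescence; AC50 came from Hill fits of concentration-response data.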

[3] = Cell Viability - Hek293 (AID 427;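 active means compounds whose dose-response curve shows a full or clear partial loss of cell viability, called from curve shape rather than a numeric limit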;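 further: potency means the concentration at half of the fitted maximal effect; cells exposed to compound for 40 hours at 37 °C before reading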); settings: qHTS
Procedure, shortened: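 HEK293 cells in complete medium were exposed to compound for 40 hr at 37 °C, then cellular ATP was read by CellTiter-Glo luminescence. Data were normalized to DMSO (basal) and 100 uM tamoxifen (100% inhibition), and AC50 came from Hill fits.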

[4] = Cell Viability - SK-N-SH (AID 435; calls by dose curve; further: potency means the concentration at half of the fitted maximal effect); settings: SK-N-SH neuroblastoma cell viability qHTS
Procedure, shortened: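 qHTS cytotoxicity: CellTiter-Glo ATP luminescence after 40 h compound exposure of human neuroblastoma SK-N-SH cells at 37 °C. AC50 derived by Hill-equation fitting, with DMSO as basal and 100 uM tamoxifen as full inhibition.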

[5] = target: Mitogen-activated protein kinase 10 (Mus musculus) (UniProt Q61831); assay: JNK3 AlphaScreen Assay (AID 530; active means well fitted curve in either direction with a large enough effect, not every such curve was filed as active;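 further: kinase came from lysate of stimulated human HepG2 cells; signal reports phosphorylation of biotinylated GST-cJun 1-79 at Ser73 with 10 µM ATP; on the % scale 0 is the no-effect control and ±100 the full control effect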)
Procedure, shortened: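 qHTS format: compounds tested as titrations against IL-1beta/TNF-alpha-activated HepG2 lysate JNK3 with biotin-GST-cJun substrate and 10 uM ATP at room temperature. Loss of anti-phospho-cJun AlphaScreen signal indicates inhibition.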

[6] = Cell Viability - NIH 3T3 (AID 541); settings: NIH 3T3 cell viability, qHTS; activity change, negative = cytotoxicity: at 92.2 µM (top of the series);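 further: plate controls were DMSO alone for no effect and tamoxifen positive control for full effect; nearly all actives have a fitted effect of over 25% in size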
Procedure, shortened: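 NIH 3T3 mouse embryo fibroblasts (1000 cells/well) were plated in complete medium and treated with compound for 40 hr at 37 °C. Viability was read as intracellular ATP by CellTiter-Glo luminescence; AC50 values came from Hill-equation fits of concentration-response data.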

[7] = Cell Viability - HUV-EC-C (AID 542); further: on the % scale 0 is the no-effect control and ±100 the full control effect; nearly all actives have a fitted effect of over 35% in size
Procedure, shortened: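 HUV-EC-C normal human vascular endothelial cells, 1000 cells/well, pre-incubated 5 hr at 37 °C, then exposed to compounds for 40 hr at 37 °C in complete medium. Viability measured as intracellular ATP by CellTiter-Glo luminescence; AC50 from Hill fits.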

[8] = Cell Viability - H-4-II-E (AID 543); further: on the % scale 0 is the no-effect control and ±100 the full control effect; nearly all actives have a fitted effect of over 35% in size
Procedure, shortened: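 Rat hepatoma H-4-II-E cells (1500/well) were plated, incubated 5 hr at 37 °C, then exposed to compounds for 40 hr at 37 °C. Cellular ATP was read by CellTiter-Glo luminescence; AC50 came from Hill-equation fits of concentration-response data.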

[9] = Cell Viability - SH-SY5Y (AID 544); further: nearly all actives have a fitted effect of over 55% in size
Procedure, shortened: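 Human neuroblastoma SH-SY5Y cells (1500/well) in complete medium were exposed to compounds for 40 hr at 37 °C; intracellular ATP was then quantified by CellTiter-Glo luminescence after 20 min at room temperature. AC50 came from Hill-equation concentration-response fits.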

[10] = Cell Viability - Renal Proximal Tubule (AID 545); settings: renal proximal tubule cells viability, primary cells of rat origin; at 91.7 µM (top of the series); further: nearly all actives have a fitted effect of over 40% in size
Procedure, shortened: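 Viability taken as intracellular ATP (CellTiter-Glo luminescence) after 40 hr, 37 °C compound treatment of primary proximal tubule cells from rat kidney, 1000 cells/well; Hill-equation fits of qHTS concentration-response data gave AC50.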

[11] = Cell Viability - Mesenchymal (AID 546); settings: mesenchymal cells viability, qHTS; activity change, negative = cytotoxicity: at 91.7 µM (top of the series);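 further: cells exposed to compound for 40 hours before reading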
Procedure, shortened: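 Human kidney mesenchymal cells from normal renal glomeruli, 1000 cells/well, rested 5 hr at 37 °C, then treated 40 hr at 37 °C in complete medium. Cellular ATP read by CellTiter-Glo luminescence; AC50 from Hill-equation fits.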

[12] = Cellular Toxicity (caspase-3) HepG2 (AID 654);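 further: cells exposed to compound for 16 hours before reading; 0% = DMSO alone and 100% = caspase signal from 100 µM tamoxifen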
Procedure, shortened: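 HepG2 cells (1500/well) in complete medium were treated with compounds for 16 hr at 37 °C. Caspase-3/7 activity was then read as luminescence from peptide-aminoluciferin cleavage. AC50 came from Hill fits, normalized to DMSO and 100 uM tamoxifen.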

[13] = Cellular Toxicity (caspase-3) Jurkat (AID 655); settings: Jurkat caspase-3 activation, luminescence, DMSO = 0%, tamoxifen = 100%; at 92.2 µM (top of the series);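 further: cells exposed to compound for 16 h at 37 °C before reading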
Procedure, shortened: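 Luminescent Caspase-Glo 3/7 read-out (20 min, room temperature) after 16 h compound treatment at 37 C of 5000 Jurkat cells per well. AC50 derived by Hill-equation fitting, scaled between DMSO basal and 100 uM tamoxifen stimulation.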

[14] = Cellular Toxicity (caspase-3) HUV-EC-C (AID 656)
Procedure, shortened: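 Luminescent Caspase-Glo 3/7 readout after 16 h, 37 °C compound exposure of HUV-EC-C endothelial cells, 1000 per well, complete medium. AC50 derived by Hill fitting, with DMSO as baseline and 100 uM tamoxifen as full activation.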

[15] = Cellular Toxicity (caspase-3) SHSY5Y (AID 657)
Procedure, shortened: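 Luminescent Caspase-Glo 3/7 read-out, 1 hr room temperature, follows 16 hours of compound treatment of SH-SY5Y cells at 37 °C. Normalization: DMSO basal, 10 uM staurosporine as 100%; AC50 values from Hill-equation concentration-response fits.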

[16] = Cellular Toxicity (caspase-3) BJ (AID 658);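 further: 0% = DMSO basal and 100% = 10 µM staurosporine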
Procedure, shortened: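 BJ human foreskin fibroblasts, 1000 cells/well, treated 16 hours at 37 °C in complete medium; caspase 3/7 activity by Caspase-Glo luminescence after 1 hr at room temperature. Normalized to DMSO and 10 uM staurosporine; AC50 from Hill fits.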

[17] = Cellular Toxicity (caspase-3) MRC-5 (AID 659);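 further: 0% = DMSO basal and 100% = 10 µM staurosporine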
Procedure, shortened: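 MRC-5 human normal lung fibroblasts, 1500 cells/well, treated 16 h at 37 °C in complete medium. Caspase 3/7 measured by Caspase-Glo luminescence after 1 h at room temperature. Normalized to DMSO and 10 uM staurosporine; AC50 from Hill fit.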

[18] = Cellular Toxicity (caspase-3) Mesangial (AID 660)
Procedure, shortened: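 Human renal glomerular mesangial cells (1000/well) were treated with compounds for 16 h at 37 °C in complete medium, then caspase 3/7 activity was read by Caspase-Glo luminescence. Data were normalized to DMSO and 100 uM tamoxifen; AC50 from Hill fits.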

[19] = Cellular Toxicity (caspase-3) SK-N-SH (AID 661);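 further: 0% = DMSO basal and 100% = 10 µM staurosporine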
Procedure, shortened: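 SK-N-SH human neuroblastoma cells (1500/well) were treated with compounds for 16 hr at 37 °C in complete medium; caspase 3/7 activity was read by Caspase-Glo luminescence. AC50 came from Hill fits of data normalized to DMSO and 10 uM staurosporine.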

[20] = Cellular Toxicity (caspase-3) H-4-II-E (AID 663); settings: Potency: caspase-3 activation;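 further: cells exposed to compound for 16 hr before readout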
Procedure, shortened: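 Rat hepatoma H-4-II-E cells (1500/well) plated 5 hr, then exposed to compound titrations for 16 hr at 37 °C. Caspase-Glo 3/7 luminescence read after 20 min at RT; data normalized to DMSO and 100 uM tamoxifen, AC50 from Hill fits.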

[21] = Cellular Toxicity (caspase-3) Hek293 (AID 664);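 further: cells exposed to compound for 16 h at 37 °C before readout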
Procedure, shortened: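 HEK293 cells were exposed to compounds in complete medium for 16 hr at 37 °C, then caspase-3/7 activity was read by Caspase-Glo 3/7 luminescence after 20 min at room temperature. Data normalized to DMSO and 100 uM tamoxifen; AC50 from Hill fits.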

[22] = Cellular Toxicity (caspase-3) N2a (AID 665);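 further: compound exposure lasted 16 h at 37 °C before readout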
Procedure, shortened: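 Mouse N2a neuroblastoma cells (1500/well) were treated with compounds for 16 h at 37 °C, then caspase-3/7 activity was read by Caspase-Glo luminescence after 1 h at room temperature. Data were normalized to DMSO and 10 uM staurosporine; AC50 from Hill fits.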

CC12CCC(CC1=O)C2(C)C (configuration not stated)
inactive: Potency [1] > 92 µM | Potency [2] > 92 µM | Potency [3] > 92 µM | Potency [4] > 92 µM | Potency [5] | Potency [6] | outcome [7] | Potency [8] | Potency [9] | activity change, negative = cytotoxicity [10] -5.29% | activity change, negative = cytotoxicity [11] -11.1% | outcome [12] | caspase-3 activation [13] -3.1% | outcome [14] | outcome [15] | outcome [16] | outcome [17] | outcome [18] | outcome [19] | Potency [20] | outcome [21] | outcome [22]
